The values that follow come from PubChem BioAssay AID1851 (National Center for Advancing Translational Sciences (NCATS), 2009).

The campaign covered roughly 16,000 compounds. About 5,700 (36%) were called active. Roughly 24% stayed inconclusive and do not appear here. Some of the results follow. Values without a mark were called inactive. Calls come from the whole dose curve; as a rule, active = well fitted curve in the direction sought with a large enough effect; inconclusive = small, poorly fitted or top-dose-only effect, or effect the other way; inactive = no such curve, though single readings can be large or run the other way.
% is set by controls: 0 for no effect and ±100 for the full control effect.

This assay deals with Cytochrome P450 1A2 (Homo sapiens) (UniProt P05177). In words: Cytochrome panel assay with activity outcomes. The settings on record: recombinant CYP, pro-luciferin dealkylation, luminescence, p450-cyp1a2; series mostly up to 57.1 µM; activity, negative = inhibition: at the top concentration.
Sequence of Cytochrome P450 1A2 (Homo sapiens) (P05177 whole entry, looked up): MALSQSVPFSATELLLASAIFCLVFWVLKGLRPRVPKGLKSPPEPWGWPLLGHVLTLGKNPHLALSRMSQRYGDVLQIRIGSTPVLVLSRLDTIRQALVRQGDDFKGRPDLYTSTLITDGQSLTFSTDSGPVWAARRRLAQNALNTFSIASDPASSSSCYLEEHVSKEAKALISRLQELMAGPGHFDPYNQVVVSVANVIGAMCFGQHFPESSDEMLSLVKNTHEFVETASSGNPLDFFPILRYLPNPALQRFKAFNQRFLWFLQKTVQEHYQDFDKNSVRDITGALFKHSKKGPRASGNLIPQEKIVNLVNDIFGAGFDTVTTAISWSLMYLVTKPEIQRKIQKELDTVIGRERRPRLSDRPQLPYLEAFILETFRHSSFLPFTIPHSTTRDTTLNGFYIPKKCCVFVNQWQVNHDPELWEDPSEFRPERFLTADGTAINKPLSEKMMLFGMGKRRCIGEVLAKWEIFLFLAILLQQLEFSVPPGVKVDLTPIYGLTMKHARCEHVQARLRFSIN
Take `CC(=O)OC[C@@H]1O[C@H](C/C=N\OC[C@@H](O)COCc2ccco2)C=C[C@@H]1OC(C)=O`: the activity, negative = inhibition was 1.52% [at 11.4 µM]. By AC50 is commonly meant the concentration giving half of the maximal activity seen. As for `O=C1C(Cc2ccccc2)C(c2ccccc2)N1c1ccccc1` (stereo not drawn), the AC50 was 5010 nM (active). Same read-out and setting: in the case of `CCn1ccnc1C[C@@H]1COc2ccccc2O1` it was 15800 nM (active). The same measure, in the same setting: next, `CCOc1ccc(N/N=C(/C#N)C(N)=O)cc1`: 5010 nM (active). Turning to `COc1ccccc1CNCCCCCCNCCCCCCCCNCCCCCCNCc1ccccc1OC`, the “activity, negative = inhibition” value was 0.168%. For the molecule `Cc1ccc(/C=C2\SC(=S)N(CCCC(=O)Nc3ccccn3)C2=O)cc1`, the AC50 was 10000 nM (active). Consider `CCCSc1nc(NCc2ccco2)c2c3c(sc2n1)COC(C)(C)C3`, for which the half-maximal activity concentration (AC50) was 794 nM (active). Same read-out and setting: next, `COc1cccc(-c2nc(NCc3ccccc3)c3ccccc3n2)c1`: 3160 nM (active); `S=C1N(c2ccccc2)C(c2ccc(Cl)cc2)N2CCCN12` (stereo not drawn): 4470 nM (active); `CN(Cc1ccco1)c1ncncc1-c1cccnc1`: 5010 nM (active). Same read-out and setting: in the case of `Brc1ccc2cccnc2c1` it was 2510 nM (active); in that of `COc1ncc2nc(-c3cn(C)c4ccccc34)c(=O)n(CCC#N)c2n1`, 5010 nM (active). `CN(C(=O)COc1cccc(Br)c1)C1CCS(=O)(=O)C1` (stereo not drawn): the “activity, negative = inhibition” value was -26.4%. On the same count and under the same terms, next, `C[C@@H](c1ccccc1)N1C(=O)[C@H]2[C@H]3[C@H](O)[C@H](O)C/C(=N/OC[C@@H](O)COCc4ccco4)[C@H]3CC[C@@H]2C1=O`: -3.98% [at 11.4 µM]. `CC(=O)c1nnn(-c2nc(N)nc(N(c3ccccc3)c3ccccc3)n2)c1C`: the AC50 is 22400 nM (active). In the case of `O=C(NCc1ccco1)c1ccc2c(=O)n(-c3ccccc3)c(=S)[nH]c2c1`, the “activity, negative = inhibition” value is -1.5%. Regarding `CCOc1nc(N2CCCCC2)nc(-n2cc(-c3ccccc3)nn2)n1`, the concentration at half-maximal activity (AC50) was 2510 nM (active).

Turning to `C/C(=C\C(=O)c1ccc(Cl)cc1)NCc1ccc2c(c1)OCO2`, the concentration at half-maximal activity (AC50) was 1000 nM (active). Take `Cn1c(=O)cc(SCC(=O)NCCCN2CCOCC2)c2ccc(Cl)cc21`: the “activity, negative = inhibition” value was -14.7%. Still for that read-out and setting: next, `Cc1c(C(=O)O)nc(/C=C\C(=O)O)[nH]c1=O`: -6.61% [at 11.4 µM]. In the case of `S=C(S)NCCCn1ccnc1`, the AC50 was 3160 nM (active). As for `Cc1cc(C)n(Cc2ccc(NC(=O)c3ccc(COc4ccccc4Br)cc3)cc2)n1`, the “activity, negative = inhibition” value is 17.9%. On the same count and under the same terms, in the case of `COc1ccc(CC(=O)NCCN2CCCC2)cc1` it was -9.19%; in that of `CCN1CCc2nc(N)oc2CC1`, -7.3%; in that of `CO[C@H]1COC(=O)C/C=C\[C@@H](C)COC(=O)[C@H]2CCCN2C(=O)C/C=C\[C@H]1C`, 4.01% [at 11.4 µM]. In the case of `O=C(Nc1ccccc1Cl)c1ccccc1Cl`, the AC50 was 1780 nM (active). Still for that read-out and setting: next, `Cn1c(-c2ccc(Br)cc2)cnc1NCc1cccnc1`: 12600 nM (active).

Take `Cc1cccc(NC(=S)NC(=O)c2cc(-c3ccccc3)nc3ccccc23)c1`: the concentration at half-maximal activity (AC50) was 8910 nM (active). In the case of `CC(=O)Nc1ccc(OCC(O)Cn2c3ccccc3c3ccccc32)c(C)c1` (stereo not drawn), the AC50 is 2820 nM (active).

Turning to `CCCCC(=O)Nc1ccc(C)c(O)c1`, the AC50 was 3550 nM (active). Same read-out and setting: in the case of `O=C(Nc1ccc(Cl)cc1)OCc1cc(-c2ccccc2)on1` it was 2240 nM (active); in that of `Cc1cccc(NC(=S)NC(=O)CCc2ccccc2)c1`, 6310 nM (active); in that of `Cc1oc(-c2ccccc2)cc1C(=O)Nc1ccc(N(C)C)cc1`, 1410 nM (active).

For `O=C(CC1CCCCC1)N1CCC(c2nc(-c3ccc(S(=O)(=O)N4CCCC4)cc3)no2)CC1`, the “activity, negative = inhibition” value was -1.32%. Same read-out and setting: next, `O=c1ccc(Oc2nc(N3CCOCC3)nc(N3CCOCC3)n2)n[nH]1`: 6.81%; `CCCCC/C=C\C[C@H](O)/C=C\c1cccc(C[C@H](O)CCCCO)n1`: -3.33%. Take `N[C@@H](Cc1[nH]nc2ccccc12)C(=O)O`: the activity, negative = inhibition was -19.1% [at 11.4 µM]. The same measure, in the same setting: in the case of `O=C(Nc1ccc(-c2cc3ccccc3oc2=O)c(Cl)c1)c1cccnc1` it was 13.8%.

`N[C@@H](C(=O)O)c1ccc(C(=O)O)cc1`: the “activity, negative = inhibition” value is 3.94%. On the same count and under the same terms, in the case of `O=C(c1ccc(Cl)cc1)N1CCN(c2cc(=O)[nH]nc2-c2ccccc2)CC1` it was 0.0427%.

On to `O=[N+]([O-])c1ccccc1N/N=C/c1c[nH]c2ccccc12`, for which the AC50 is 5620 nM (active).

As for `Cc1c(Br)c([N+](=O)[O-])nn1CC(=O)NCc1ccccn1`, the “activity, negative = inhibition” value is -24%.

On to `O=C(O)[C@@H]1[C@@H](C(=O)Nc2ncccn2)[C@@H]2C=C[C@@H]1O2`, for which the activity, negative = inhibition was -13.2% [at 2.29 µM].

Take `O=C(NNC(=S)NCc1ccco1)c1ccc(Cl)s1`: the concentration at half-maximal activity (AC50) is 22400 nM (active). In the case of `CC(C)c1ccc(/C(C(=O)O)=C(\O)C(=O)O)cc1`, the activity, negative = inhibition was -18.6% [at 11.4 µM].

Take `COc1ncc2nc(CCc3ccccc3)c(=O)n(C3CC3)c2n1`: the AC50 is 3160 nM (active). On to `CON/C=C(\C=Nc1ccccc1)c1ncc(C(F)(F)F)cc1Cl`, for which the half-maximal activity concentration (AC50) is 2240 nM (active). On to `COC(=O)C(C)Sc1nc2c(cnn2-c2ccc(C)cc2)c(=O)[nH]1` (stereo not drawn), for which the AC50 is 2510 nM (active). On to `NCCCc1c(-c2ccccc2)nc(N)[nH]c1=O`, for which the activity, negative = inhibition is 9.63% [at 11.4 µM].

`CCSc1ncnc2c1sc1nc(-c3ccco3)c3c(c12)CC(C)(C)OC3`: the “activity, negative = inhibition” value is -15.2%.

For the molecule `N#Cc1ccc(CN2CCC3(CC2)CCN(S(=O)(=O)c2ccccc2)CC3)cc1`, the “activity, negative = inhibition” value is -22.8%. Same read-out and setting: in the case of `CC(=O)NCCNc1cc(-c2ccccc2CN(C)C)ncn1` it was -20.9%. Regarding `CCOC(=O)C1(S(=O)(=O)c2ccccc2)CCN(Cc2ccccc2)CC1`, the “activity, negative = inhibition” value was -10.4%.

`Cc1sc2ccccc2[n+]1CCC(=O)O`: the “activity, negative = inhibition” value is -3.71% [at 11.4 µM]. Same read-out and setting: in the case of `O=c1[nH]cc(CS(=O)(=O)Cc2c[nH]c(=O)[nH]c2=O)c(=O)[nH]1` it was -24.4% [at 11.4 µM]. As to `O=C(Cc1ccccc1)NC(=S)Nc1cc(C(F)(F)F)ccc1Cl`, the AC50 was 2000 nM (active). For `O=c1cnc2cnc(Nc3ccccc3)nc2n1C1CC1`, the AC50 was 631 nM (active).

Take `Cc1ccccc1C(=N)c1ccccc1Cc1cccc2ccccc12`: the “activity, negative = inhibition” value was -17.6% [at 2.29 µM].
